# Measured values from the supplement of paper PMC6555819.
# Experiments:
# Assay in all cases: PBM binding z-score (relative to random genomic background probes); higher = stronger binding; sequences stand for … in GC…GCGATTGACAGCGTAGAATGAAGG
# [1] = test system: FXR:RXRa (NR concentration 270 nM, RXRa partner concentration 90 nM)
# Procedure, shortened: (§1)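 The probes on custom Agilent 4×180K protein-binding microarrays were double-stranded, with 34-nt variable regions bearing direct-repeat seeds, single-nucleotide variants, half-site ablations and random human genomic background sequences. Incubation lasted 1 h with ligand-free nuclear receptor dimers in PBS pH 7.4, 2% milk, 0.02% Triton X-100, 1 mM DTT, 0.2 mg/mL BSA and 0.4 mg/ml salmon testes DNA. Antibodies against each partner (one per run) detected bound dimers, and fluorescence scans were regression-normalized. Binding z-scores take the random background probes as reference.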
# [2] = test system: LXRa:RXRa (NR concentration 270 nM, RXRa partner concentration 90 nM)
# Procedure, shortened: as §1
# [3] = test system: LXRa homodimer (NR concentration 270 nM)
# Procedure, shortened: as §1
# [4] = test system: LXRb:RXRa (NR concentration 270 nM, RXRa partner concentration 90 nM)
# Procedure, shortened: as §1
# [5] = test system: LXRb homodimer (NR concentration 270 nM)
# Procedure, shortened: as §1
# [6] = test system: PPARa:RXRa (NR concentration 270 nM, RXRa partner concentration 90 nM)
# Procedure, shortened: as §1
# [7] = test system: PPARg:RXRa (NR concentration 180 nM, RXRa partner concentration 90 nM)
# Procedure, shortened: as §1
# [8] = test system: PPARg:RXRa 270nM:90nM, anti-RXR (NR concentration 270 nM, RXRa partner concentration 90 nM)
# Procedure, shortened: as §1
# [9] = test system: PPARg:RXRa 30nM:10nM, anti-RXR (NR concentration 30 nM, RXRa partner concentration 10 nM)
# Procedure, shortened: as §1
# [10] = test system: PPARg:RXRa 90nM:30nM, anti-RXR (NR concentration 90 nM, RXRa partner concentration 30 nM)
# Procedure, shortened: as §1
Sequence,PBM binding z-score [1],PBM binding z-score [2],PBM binding z-score [3],PBM binding z-score [4],PBM binding z-score [5],PBM binding z-score [6],PBM binding z-score [7],PBM binding z-score [8],PBM binding z-score [9],PBM binding z-score [10]
AGAATGAGGTTATGAAGATCAGGGAATTGCGGTC,1.75,1.53,0.162,1.04,-0.127,2.86,1.68,2.1,1.05,1.61
CAAACTAGGTCAAAGGTCGAAGTCGAGCCAACCA,7.06,5.62,1.41,4.93,0.909,7.28,13.9,11.2,14.3,13.6
ATATGTAGGTTATCGCGTCATTCAGTTTGCGCAT,0.694,1.01,0.372,1.1,0.647,3.31,3.86,3.94,1.41,3.08
GCAGGCAGGTGAAACGCAGGTAACTCAGGGTGGC,0.782,0.881,-0.513,-0.67,-0.423,0.341,0.206,-0.46,-0.909,-0.6
ACTCGGAGAACAAAGGTCAGAGCTACGCCAGTGA,3.2,3.85,1.8,3.29,0.2,4.69,5.98,5.81,4.63,6.07
CAGAGTAGGTTATGGGGCATTCAGGCAACGGTGA,0.558,0.666,0.0454,0.833,-0.04,2.78,4.39,5.4,3.13,5.42
CCTATTGGGCCATTCAGAGGTCATTGATCATATG,3,4.68,6.08,4.04,0.58,3.65,1.17,2.6,0.568,1.77
CAAACTAGGTCAAAGGACAAAGTCGAGCCAACCA,4.29,3.41,0.833,2.68,0.636,5.81,10.2,8.77,8.72,9.77
ATCTCTAGGTGACAAGTTCAGTGAAAGAGAGGAC,0.297,0.503,0.114,0.645,0.171,2.58,3.19,3.1,1.46,2.43
CCTGCTAGGTCATGGTCCGCTAATCTACAGTATG,3.61,2.3,0.0178,1.67,-0.223,3.46,2.34,2.78,0.499,1.74
CCTTACGGGTCACGAGGTTAGAGCACGACGAGCG,6.98,4.06,0.353,3.58,0.0179,5.8,7.39,6.87,3.49,6.11
TAGCCTAGGTCATGGGCCCGTATACCACGCGAAC,4.69,3.5,0.466,2.77,-0.0336,4,3.44,3.32,0.723,2.09
